Source: PubChem BioAssay AID1159580 (chemical genetic matrix, 2015)
Out of some 5,500 compounds screened, about 2,000 (36%) were called active. Roughly 18% stayed inconclusive and do not appear here. Cut-off read from the data, not from the text of the source: active = normalized growth mostly below about 0.91 (no sharp cut-off); inconclusive = no clear call, values can overlap the other calls; inactive = mostly above about 0.92. The list shows a part of the results.

Test: chemical genetic growth profiling, strain panel (AID 1159580);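 note: tested at 20 µM; growth read once vehicle control cultures reached saturation at 30 °C; 1 = growth at the plate median or of vehicle wells; lower values mean less growth of the strain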
Conditions: growth OD
[1] = S. cerevisiae deletion strains, locus YDL101C, strain DUN1, hits give low values
[2] = S. cerevisiae deletion strains, locus YHR030C, strain SLT2, hits give low values

Measured: normalized growth

COCCCNC(=S)N/N=C\c1cccc(OC)c1O
inactive: S. cerevisiae deletion strains, locus YAL013W, strain DEP1, hits give low values 0.984 | S. cerevisiae deletion strains, locus YBR229C, strain ROT2, hits give low values 1.02 | S. cerevisiae deletion strains, locus YCL061C, strain MRC1, hits give low values 0.979 | [1] 0.998 | S. cerevisiae deletion strains, locus YDL134C, strain PPH21, hits give low values 1.01 | S. cerevisiae deletion strains, locus YDR150W, strain NUM1, hits give low values 0.928 | S. cerevisiae deletion strains, locus YEL061C, strain CIN8, hits give low values 0.999 | S. cerevisiae deletion strains, locus YGR078C, strain PAC10, hits give low values 0.991 | [2] 1.01 | S. cerevisiae deletion strains, locus YHR087W, strain rtc3, hits give low values 1.01 | S. cerevisiae deletion strains, locus YJR043C, strain POL32, hits give low values 1.01 | S. cerevisiae deletion strains, locus YJR075W, strain HOC1, hits give low values 0.979 | S. cerevisiae deletion strains, locus YLR039C, strain RIC1, hits give low values 1.11 | S. cerevisiae deletion strains, locus YLR058C, strain SHM2 (second series), hits give low values 0.997 | S. cerevisiae deletion strains, locus YLR085C, strain ARP6, hits give low values 0.978 | S. cerevisiae deletion strains, locus YLR262C, strain YPT6, hits give low values 1.08 | S. cerevisiae deletion strains, locus YML094W, strain GIM5, hits give low values 0.994 | S. cerevisiae deletion strains, locus YMR219W, strain ESC1, hits give low values 0.991 | S. cerevisiae deletion strains, locus YMR263W, strain SAP30, hits give low values 0.991 | S. cerevisiae deletion strains, locus YMR307W, strain GAS1, hits give low values 0.951 | S. cerevisiae deletion strains, locus YNL153C, strain GIM3, hits give low values 0.987 | S. cerevisiae deletion strains, locus YNL298W, strain CLA4 (second series), hits give low values 1.04 | S. cerevisiae deletion strains, locus YNL322C, strain KRE1, hits give low values 0.989 | S. cerevisiae deletion strains, locus YNR030W, strain Alg12, hits give low values 0.982 | S. cerevisiae deletion strains, locus YOL006C, strain TOP1, hits give low values 0.988 | S. cerevisiae deletion strains, locus YPL055C, strain LGE1, hits give low values 0.856 | S. cerevisiae deletion strains, locus YPL241C, strain CIN2, hits give low values 0.964 | S. cerevisiae deletion strains, locus YPR135W, strain CTF4, hits give low values 0.94 | S. cerevisiae strains, strain wild type, hits give low values 1.02

COCCCNC(=S)N/N=C\c1cc(Cl)cc(Cl)c1O
active: [2] 0.797 | S. cerevisiae deletion strains, locus YPL256C, strain CLN2, hits give low values 0.859
inactive: S. cerevisiae deletion strains, locus YAR019C, strain CDC15, hits give low values 0.958 | S. cerevisiae deletion strains, locus YBL105C, strain PKC1, hits give low values 0.946 | S. cerevisiae deletion strains, locus YBR135W, strain CKS1, hits give low values 0.957 | S. cerevisiae deletion strains, locus YBR136W, strain MEC1, hits give low values 0.956 | S. cerevisiae deletion strains, locus YBR160W, strain CDC28, hits give low values 0.965 | S. cerevisiae deletion strains, locus YDL017W, strain CDC7, hits give low values 0.951 | S. cerevisiae deletion strains, locus YDL028C, strain MPS1, hits give low values 0.951 | [1] 0.959 | S. cerevisiae deletion strains, locus YDL108W, strain KIN28, hits give low values 0.961 | S. cerevisiae deletion strains, locus YDL132W, strain cdc53, hits give low values 0.958 | S. cerevisiae deletion strains, locus YDL214C, strain PRR2, hits give low values 0.942 | S. cerevisiae deletion strains, locus YDR052C, strain DBF4, hits give low values 0.956 | S. cerevisiae deletion strains, locus YDR054C, strain cdc34, hits give low values 0.947 | S. cerevisiae deletion strains, locus YDR226W, strain ADK1, hits give low values 0.951 | S. cerevisiae deletion strains, locus YDR477W, strain SNF1, hits give low values 0.914 | S. cerevisiae deletion strains, locus YER123W, strain YCK3, hits give low values 0.944 | S. cerevisiae deletion strains, locus YER133W, strain GLC7, hits give low values 0.924 | S. cerevisiae deletion strains, locus YFL009W, strain cdc4, hits give low values 0.952 | S. cerevisiae deletion strains, locus YFL029C, strain CAK1, hits give low values 0.958 | S. cerevisiae deletion strains, locus YFR003C, strain YPI1, hits give low values 0.954 | S. cerevisiae deletion strains, locus YFR019W, strain FAB1, hits give low values 0.962 | S. cerevisiae deletion strains, locus YFR028C, strain CDC14, hits give low values 0.968 | S. cerevisiae deletion strains, locus YGR040W, strain KSS1, hits give low values 0.927 | S. cerevisiae deletion strains, locus YGR052W, strain FMP48, hits give low values 0.942 | S. cerevisiae deletion strains, locus YGR092W, strain DBF2, hits give low values 0.783 | S. cerevisiae deletion strains, locus YHR079C, strain IRE1, hits give low values 0.903 | S. cerevisiae deletion strains, locus YHR082C, strain KSP1, hits give low values 0.983 | S. cerevisiae deletion strains, locus YHR205W, strain SCH9, hits give low values 0.853 | S. cerevisiae deletion strains, locus YIL147C, strain SLN1, hits give low values 0.957 | S. cerevisiae deletion strains, locus YJL095W, strain BCK1, hits give low values 0.904 | S. cerevisiae deletion strains, locus YJL128C, strain PBS2, hits give low values 0.924 | S. cerevisiae deletion strains, locus YJL157C, strain FAR1, hits give low values 0.918 | S. cerevisiae deletion strains, locus YJR016C, strain ILV3, hits give low values 0.957 | S. cerevisiae deletion strains, locus YJR066W, strain TOR1 (second series), hits give low values 0.887 | S. cerevisiae deletion strains, locus YJR066W, strain TOR1, hits give low values 0.957 | S. cerevisiae deletion strains, locus YKL048C, strain ELM1, hits give low values 0.936 | S. cerevisiae deletion strains, locus YKL067W, strain YNK1, hits give low values 0.953 | S. cerevisiae deletion strains, locus YKL101W, strain HSL1, hits give low values 0.946 | S. cerevisiae deletion strains, locus YKL193C, strain SDS22, hits give low values 0.953 | S. cerevisiae deletion strains, locus YKL203C, strain TOR2, hits give low values 0.953 | S. cerevisiae deletion strains, locus YLR113W, strain HOG1, hits give low values 0.904 | S. cerevisiae deletion strains, locus YLR133W, strain CKI1, hits give low values 0.924 | S. cerevisiae deletion strains, locus YLR403W, strain SFP1, hits give low values 0.889 | S. cerevisiae deletion strains, locus YML070W, strain DAK1, hits give low values 0.95 | S. cerevisiae deletion strains, locus YMR001C, strain CDC5, hits give low values 0.956 | S. cerevisiae deletion strains, locus YMR205C, strain PFK2 (second series), hits give low values 0.943 | S. cerevisiae deletion strains, locus YMR277W, strain FCP1, hits give low values 0.962 | S. cerevisiae deletion strains, locus YNL006W, strain LST8, hits give low values 0.963 | S. cerevisiae deletion strains, locus YNL020C, strain ARK1, hits give low values 0.903 | S. cerevisiae deletion strains, locus YNL161W, strain CBK1, hits give low values 0.959 | S. cerevisiae deletion strains, locus YNL183C, strain NPR1, hits give low values 0.988 | S. cerevisiae deletion strains, locus YNL207W, strain RIO2, hits give low values 0.957 | S. cerevisiae deletion strains, locus YNL222W, strain SSU72, hits give low values 0.962 | S. cerevisiae deletion strains, locus YNL307C, strain MCK1 (second series), hits give low values 0.909 | S. cerevisiae deletion strains, locus YOL078W, strain AVO1, hits give low values 0.962 | S. cerevisiae deletion strains, locus YOL136C, strain PFK27, hits give low values 0.953 | S. cerevisiae deletion strains, locus YOR061W, strain CKA2, hits give low values 0.951 | S. cerevisiae deletion strains, locus YOR119C, strain RIO1, hits give low values 0.989 | S. cerevisiae deletion strains, locus YOR231W, strain MKK1, hits give low values 0.943 | S. cerevisiae deletion strains, locus YOR329C, strain SCD5, hits give low values 0.96 | S. cerevisiae deletion strains, locus YPL031C, strain PHO85, hits give low values 0.904 | S. cerevisiae deletion strains, locus YPL153C, strain RAD53, hits give low values 0.903 | S. cerevisiae deletion strains, locus YPL204W, strain HRR25, hits give low values 0.882 | S. cerevisiae deletion strains, locus YPL209C, strain IPL1, hits give low values 0.962 | S. cerevisiae deletion strains, locus YPR025C, strain CCL1, hits give low values 0.961 | S. cerevisiae deletion strains, locus YPR106W, strain ISR1, hits give low values 0.955 | S. cerevisiae deletion strains, locus YPR111W, strain DBF20, hits give low values 0.96 | S. cerevisiae deletion strains, strain NNK1, hits give low values 0.955 | S. cerevisiae deletion strains, strain TSCII, hits give low values 0.956
